Reference: PubChem BioAssay (Tox21)
Records with an inconclusive call do not appear. The source made the active and inactive calls. Unless noted, calls follow the shape of the dose curve; as a rule, active = well fitted curve in the direction sought with a large enough effect in the repeat runs; inconclusive = weak or mixed curves; inactive = no such curve, though single readings can be large; an effect the other way counts as inactive or inconclusive.

Tests used:
[1] = qHTS assay to identify aromatase inhibitors - cell viability counter screen (AID 743084);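 also: cells stimulated with testosterone during compound exposure; nearly all actives have a fitted effect of over 55% in size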
[2] = molecular target: Aryl hydrocarbon receptor (Homo sapiens) (UniProt P35869); assay: qHTS assay to identify small molecule that activate the aryl hydrocarbon receptor (AhR) signaling pathway (AID 743085);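 also: HG2L7.5c1 human HepG2 liver cells with stably integrated DRE-driven firefly reporter; series mostly up to about 70 µM; nearly all actives have a fitted effect of over 15% in size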
Outline: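 Compounds were tested in HepG2 hepatocellular carcinoma cells harbouring a stably integrated luciferase gene under control of 20 DREs. Increased reporter signal after 24 h treatment at 37C was taken as AhR activation.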

[3] = qHTS assay to identify small molecule that activate the aryl hydrocarbon receptor (AhR) signaling pathway - cell viability counter screen (AID 743086);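 also: HepG2 liver cells carrying the AhR DRE luciferase reporter; series mostly up to about 70 µM; nearly all actives have a fitted effect of over 45% in size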
Outline: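 HepG2-AhR-luc (HG2L7.5c1) cells, 4000/well, were preincubated 5 h at 37C, exposed to compound in qHTS format for 24 hr at 37C, then given CellTiter-Fluor for 30 min; viability was read as fluorescence in the reporter wells.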

[4] = molecular target: Peroxisome proliferator-activated receptor gamma (Homo sapiens) (UniProt P37231); assay: qHTS assay to identify small molecule agonists of the peroxisome proliferator-activated receptor gamma (PPARg) signaling pathway (AID 743094; active = well fitted activation curve with a large enough effect in the signal ratio in the repeat runs, not every such curve was filed as active; the % refers to the signal ratio)
Outline: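 Agonist activity was taken from a beta-lactamase reporter (FRET substrate, 1 h at room temperature) in HEK293H cells carrying a PPARg UAS-bla construct. Compounds in DMSO were incubated 17 h at 37C after a 5 h cell pre-incubation.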

[5] = molecular target: Peroxisome proliferator-activated receptor gamma (Homo sapiens) (UniProt P37231); assay: qHTS assay to identify small molecule antagonists of the peroxisome proliferator-activated receptor gamma (PPARg) signaling pathway (AID 743191; calls by dose curve; also: series mostly up to about 63 µM; nearly all actives have a fitted effect of over 30% in size)
Outline: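 GeneBLAzer PPARg UAS-bla HEK293H cells carrying a UAS-driven beta-lactamase reporter were plated at 3000 cells/well, preincubated 5 h at 37C, then given compound for 17 h at 37C; LiveBLAzer B/G FRET substrate was read after 1 h at room temperature.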

[6] = qHTS assay to identify small molecule antagonists of the peroxisome proliferator-activated receptor gamma (PPARg) signaling pathway - cell viability counter screen (AID 743194); also: nearly all actives have a fitted effect of over 55% in size
Outline: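 PPARg-UAS-bla HEK293H cells were plated, rested 5 h at 37 C, then treated with compounds plus rosiglitazone (50 nM final) for 17 h at 37 C; viability was then read by CellTiter-Glo luminescence after 30 min at room temperature.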

[7] = qHTS assay for small molecule agonists of the antioxidant response element (ARE) signaling pathway - cell viability counter screen (AID 743203; calls by dose curve; also: nearly all actives have a fitted effect of over 55% in size)
Outline: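 Viability counter screen: CellTiter-Glo luminescence, read after 30 min at room temperature, in ARE-bla HepG2 wells. Compound exposure lasted 16 h at 37C/5% CO2, following a 5 h pre-incubation of the cells after plating.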

[8] = qHTS assay for small molecule activators of the heat shock response signaling pathway (AID 743210; active = well fitted activation curve with a large enough effect in the signal ratio in the repeat runs, with a control signal flat, not every such curve was filed as active; the % refers to the signal ratio; also: series mostly up to about 63 µM)
Outline: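 Heat shock element–beta-lactamase HeLa reporter cells; qHTS with compounds for 5 h at 37 C; detection by FRET substrate fluorescence after 2.5 h at RT.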

[9] = qHTS assay to identify small molecule agonists of the peroxisome proliferator-activated receptor delta (PPARd) signaling pathway - cell viability counter screen (AID 743211); also: nearly all actives have a fitted effect of over 55% in size
Outline: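 Counter screen for cytotoxicity run in parallel with the PPARd reporter screen. Beta-lactamase reporter HEK293H cells exposed to compounds 17 h; ATP-based CellTiter-Glo luminescence quantified viability.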

[10] = qHTS assay to identify small molecule antagonists of the peroxisome proliferator-activated receptor delta (PPARd) signaling pathway - cell viability counter screen (AID 743213); also: nearly all actives have a fitted effect of over 50% in size
Outline: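 Same-well viability: cells pre-incubated 5 h, dosed with compound plus 300 nM L165041, kept 17 h at 37 C, FRET substrate 2 h RT, then CellTiter-Glo 30 min RT and luminescence.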

[11] = molecular target: Peroxisome proliferator-activated receptor delta (Homo sapiens) (UniProt Q03181); assay: qHTS assay to identify small molecule antagonists of the peroxisome proliferator-activated receptor delta (PPARd) signaling pathway (AID 743215; active = well fitted inhibition curve with a large enough effect in the signal ratio in the repeat runs, not every such curve was filed as active; the % refers to the signal ratio;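 also: cells stimulated with agonist L165041 at 300 nM final during compound exposure; series mostly up to about 62 µM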)
Outline: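 Agonist L165041 (300 nM final) added with compound to PPARd-bla HEK293H UAS-bla reporter cells; 17 h incubation at 37 C. Read-out: LiveBLAzer FRET substrate, 2 h at room temperature, fluorescence intensity.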

[12] = qHTS assay to identify small molecule agonists of the farnesoid-X-receptor (FXR) signaling pathway - cell viability counter screen (AID 743218); also: nearly all actives have a fitted effect of over 45% in size
Outline: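 Viability counter screen in the same wells: CellTiter-Glo luminescence, 30 min room-temperature incubation, measured after the beta-lactamase read. Cells were GeneBLAzer FXR-UAS-bla HEK 293T, compound-treated 16 h at 37C.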

[13] = qHTS assay to identify small molecule antagonists of the farnesoid-X-receptor (FXR) signaling pathway - cell viability counter screen (AID 743221; active = well fitted cell-killing curve with a large enough effect in the repeat runs, not every such curve was filed as active; also: nearly all actives have a fitted effect of over 50% in size)
Outline: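 Multiplexed counter screen: viability of FXR-bla HEK 293T cells under agonist stimulation by chenodeoxycholic acid (50 uM, final) and test compound for 16 h at 37 C, measured by CellTiter-Glo luminescence in the reporter wells.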

[14] = qHTS assay for small molecule agonists of the antioxidant response element (ARE) signaling pathway (AID 743202; active = well fitted activation curve with a large enough effect in the signal ratio in the repeat runs, not every such curve was filed as active; the % refers to the signal ratio)
Outline: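 Following a 16 h, 37 C exposure of reporter HepG2 cells (ARE-driven beta-lactamase, 2,000 cells/well) to compounds, FRET substrate was applied for 2 h at room temperature and fluorescence intensity recorded.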

[15] = qHTS assay for small molecule activators of the heat shock response signaling pathway - cell viability counter screen (AID 743209); also: nearly all actives have a fitted effect of over 50% in size
Outline: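 Cytotoxicity counter screen run in the same wells as the heat-shock bla reporter assay: HeLa HSE-bla cells, 5 h compound exposure at 37 C, viability read by CellTiter-Glo luminescence.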

[16] = molecular target: Peroxisome proliferator-activated receptor delta (Homo sapiens) (UniProt Q03181); assay: qHTS assay to identify small molecule agonists of the peroxisome proliferator-activated receptor delta (PPARd) signaling pathway (AID 743212; calls by dose curve)
Outline: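 Beta-lactamase reporter read by fluorescence (LiveBLAzer B/G FRET, 2 h, room temperature). Test agents, in DMSO, incubated at 37 C with PPARd-bla HEK293H cells.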

[17] = molecular target: Vitamin D3 receptor (Homo sapiens) (UniProt P11473); assay: qHTS assay to identify small molecule agonists of the vitamin D receptor (VDR) signaling pathway (AID 743222; calls by dose curve)
Outline: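 Agonist mode, beta-lactamase reporter: fluorescence from LiveBLAzer B/G FRET substrate (2 h, room temperature) read after 16 h compound treatment at 37 C of VDR-bla cells, which were pre-incubated 4 h after seeding.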

[18] = molecular target: Vitamin D3 receptor (Homo sapiens) (UniProt P11473); assay: qHTS assay to identify small molecule antagonists of the vitamin D receptor (VDR) signaling pathway (AID 743223; active = well fitted inhibition curve with a large enough effect in the signal ratio in the repeat runs, not every such curve was filed as active; the % refers to the signal ratio)
Outline: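 Cells carrying a VDR-driven beta-lactamase reporter (VDR-bla) were co-treated with compound and 3 nM final 1alpha,25-dihydroxyvitamin D3 for 16 h at 37C; reporter activity was measured as FRET substrate fluorescence after 2 h at room temperature.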

[19] = molecular target: Bile acid receptor (Homo sapiens) (UniProt Q96RI1); assay: qHTS assay to identify small molecule antagonists of the farnesoid-X-receptor (FXR) signaling pathway (AID 743217; active = well fitted inhibition curve with a large enough effect in the signal ratio in the repeat runs, not every such curve was filed as active; the % refers to the signal ratio)
Outline: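 Antagonist mode: chenodeoxycholic acid at 50 uM final stimulates a UAS-driven beta-lactamase reporter in HEK 293T FXR-bla cells during 16 h, 37C compound exposure. Read-out is FRET substrate fluorescence after 2 h at room temperature.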

[20] = molecular target: Bile acid receptor (Homo sapiens) (UniProt Q96RI1); assay: qHTS assay to identify small molecule agonists of the farnesoid-X-receptor (FXR) signaling pathway (AID 743220; active = well fitted activation curve with a large enough effect in the signal ratio in the repeat runs, not every such curve was filed as active; the % refers to the signal ratio)
Outline: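 FXR-UAS-bla HEK 293T cells carrying a UAS-driven beta-lactamase reporter were plated for 5 h at 37C/5% CO2, then exposed to DMSO-dissolved Tox21 10K compounds for 16 h at 37C. A LiveBLAzer B/G FRET substrate was loaded for 2 h at room temperature before fluorescence reading.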
% is scaled to controls: 0 for no effect and ±100 for the full control effect.

Sequence of Aryl hydrocarbon receptor (Homo sapiens) (P35869 whole entry, looked up): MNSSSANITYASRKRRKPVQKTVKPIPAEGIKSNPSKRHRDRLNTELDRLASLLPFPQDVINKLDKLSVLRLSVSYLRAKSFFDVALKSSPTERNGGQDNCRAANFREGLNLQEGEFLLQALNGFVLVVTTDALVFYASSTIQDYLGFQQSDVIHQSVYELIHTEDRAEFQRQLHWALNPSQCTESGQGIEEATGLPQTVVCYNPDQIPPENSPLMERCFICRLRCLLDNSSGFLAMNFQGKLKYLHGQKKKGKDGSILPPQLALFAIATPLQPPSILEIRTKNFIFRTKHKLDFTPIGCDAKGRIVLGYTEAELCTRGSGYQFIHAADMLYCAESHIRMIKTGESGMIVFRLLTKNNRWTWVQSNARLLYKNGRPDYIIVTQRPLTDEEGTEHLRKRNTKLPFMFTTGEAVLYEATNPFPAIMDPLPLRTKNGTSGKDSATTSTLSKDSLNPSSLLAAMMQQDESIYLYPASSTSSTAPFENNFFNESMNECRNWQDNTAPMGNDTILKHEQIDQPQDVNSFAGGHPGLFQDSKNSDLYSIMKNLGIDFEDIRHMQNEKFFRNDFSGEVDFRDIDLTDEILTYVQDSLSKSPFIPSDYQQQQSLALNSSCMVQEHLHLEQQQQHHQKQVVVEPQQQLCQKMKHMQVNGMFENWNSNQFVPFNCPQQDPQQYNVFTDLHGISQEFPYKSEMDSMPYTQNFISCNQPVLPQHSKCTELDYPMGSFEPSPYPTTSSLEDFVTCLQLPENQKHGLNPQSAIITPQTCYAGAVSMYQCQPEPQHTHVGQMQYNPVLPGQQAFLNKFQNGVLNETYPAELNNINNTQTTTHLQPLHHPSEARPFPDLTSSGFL
Sequence of Peroxisome proliferator-activated receptor delta (Homo sapiens) (Q03181 whole entry, looked up): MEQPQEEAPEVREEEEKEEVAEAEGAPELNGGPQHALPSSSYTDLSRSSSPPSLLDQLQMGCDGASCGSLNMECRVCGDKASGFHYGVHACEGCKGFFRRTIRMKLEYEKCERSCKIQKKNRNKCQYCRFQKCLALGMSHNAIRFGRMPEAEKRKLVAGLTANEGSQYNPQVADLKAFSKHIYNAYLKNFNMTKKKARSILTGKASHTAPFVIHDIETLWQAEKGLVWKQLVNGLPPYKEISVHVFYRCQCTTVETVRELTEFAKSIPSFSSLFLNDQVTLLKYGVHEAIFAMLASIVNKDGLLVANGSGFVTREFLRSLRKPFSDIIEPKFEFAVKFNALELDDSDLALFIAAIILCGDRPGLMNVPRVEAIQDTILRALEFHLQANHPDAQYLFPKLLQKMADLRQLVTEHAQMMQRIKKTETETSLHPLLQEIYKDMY
Sequence of Bile acid receptor (Homo sapiens) (Q96RI1 whole entry, looked up): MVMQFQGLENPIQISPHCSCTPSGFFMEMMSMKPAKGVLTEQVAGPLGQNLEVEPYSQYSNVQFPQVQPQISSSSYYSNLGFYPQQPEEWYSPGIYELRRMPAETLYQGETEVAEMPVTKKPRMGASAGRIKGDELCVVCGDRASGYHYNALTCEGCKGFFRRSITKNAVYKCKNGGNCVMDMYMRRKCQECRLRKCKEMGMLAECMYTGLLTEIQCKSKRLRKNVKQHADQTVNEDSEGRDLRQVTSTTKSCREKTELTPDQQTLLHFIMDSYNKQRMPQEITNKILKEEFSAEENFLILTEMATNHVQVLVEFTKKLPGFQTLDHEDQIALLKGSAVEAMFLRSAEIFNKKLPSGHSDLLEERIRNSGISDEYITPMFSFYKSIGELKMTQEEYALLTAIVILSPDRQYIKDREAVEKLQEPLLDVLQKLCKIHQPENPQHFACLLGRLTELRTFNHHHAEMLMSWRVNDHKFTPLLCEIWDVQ
Sequence of Peroxisome proliferator-activated receptor gamma (Homo sapiens) (P37231 whole entry, looked up): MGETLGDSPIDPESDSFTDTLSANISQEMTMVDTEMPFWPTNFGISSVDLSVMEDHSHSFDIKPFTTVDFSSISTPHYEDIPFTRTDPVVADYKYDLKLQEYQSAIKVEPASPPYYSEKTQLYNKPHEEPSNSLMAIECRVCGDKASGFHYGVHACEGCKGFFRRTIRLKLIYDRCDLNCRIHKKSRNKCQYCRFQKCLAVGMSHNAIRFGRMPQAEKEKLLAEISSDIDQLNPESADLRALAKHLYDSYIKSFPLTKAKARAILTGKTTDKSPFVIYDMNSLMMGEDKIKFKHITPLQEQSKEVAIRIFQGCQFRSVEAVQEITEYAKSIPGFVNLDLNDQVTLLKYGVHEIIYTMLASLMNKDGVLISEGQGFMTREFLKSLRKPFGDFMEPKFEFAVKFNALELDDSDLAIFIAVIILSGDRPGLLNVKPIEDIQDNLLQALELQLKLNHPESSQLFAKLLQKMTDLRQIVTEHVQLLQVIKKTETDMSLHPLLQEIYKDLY
Sequence of Vitamin D3 receptor (Homo sapiens) (P11473 whole entry, looked up): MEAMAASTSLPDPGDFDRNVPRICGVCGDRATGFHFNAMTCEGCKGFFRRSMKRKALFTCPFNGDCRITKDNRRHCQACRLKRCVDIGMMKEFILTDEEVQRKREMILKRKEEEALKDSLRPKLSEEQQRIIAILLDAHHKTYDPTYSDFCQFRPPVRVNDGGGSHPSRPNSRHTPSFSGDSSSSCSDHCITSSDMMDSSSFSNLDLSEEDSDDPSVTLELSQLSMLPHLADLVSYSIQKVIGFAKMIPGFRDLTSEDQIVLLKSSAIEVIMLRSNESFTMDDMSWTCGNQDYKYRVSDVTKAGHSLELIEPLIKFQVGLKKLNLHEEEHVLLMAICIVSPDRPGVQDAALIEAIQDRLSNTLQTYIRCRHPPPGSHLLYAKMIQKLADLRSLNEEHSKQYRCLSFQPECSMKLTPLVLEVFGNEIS

CCOC(=O)[C@H](CCc1ccccc1)N[C@@H](C)C(=O)N1C(=O)N(C)C[C@H]1C(=O)O
inactive: Potency [1] | Potency [2] | Potency [3] | outcome [4] | Potency [5] | outcome [6] | outcome [7] | outcome [8] | outcome [9] | outcome [10] | outcome [11] | Potency [12] | outcome [13]

CCOC(=O)c1ccc(OC(=O)CCCCCN=C(N)N)cc1
inactive: Potency [1] | Potency [2] | Potency [3] | outcome [4] | Potency [5] | Potency [14] | outcome [7] | outcome [15] | outcome [8] | outcome [9] | outcome [16] | outcome [10] | outcome [13]

O=C(OCc1ccccc1)C(=O)OCc1ccccc1
inactive: Potency [1] | Potency [2] | Potency [3] | outcome [4] | Potency [5] | outcome [6] | outcome [7] | outcome [15] | outcome [16] | outcome [10] | outcome [11] | Potency [12] | outcome [13] | outcome [17] | outcome [18]

CCCCCCCC/C=C\CCCCCCCC(=O)OCCCC
inactive: Potency [1] | Potency [2] | Potency [3] | outcome [4] | outcome [6] | Potency [14] | outcome [7] | outcome [15] | outcome [8] | outcome [9] | outcome [16] | outcome [10] | outcome [11] | Potency [19] | Potency [12] | Potency [20] | outcome [13] | outcome [17]

O=C1CCCC(=O)O1
inactive: Potency [1] | Potency [2] | Potency [3] | outcome [4] | Potency [5] | outcome [7] | outcome [15] | outcome [8] | outcome [9] | outcome [16] | Potency [12] | outcome [13] | outcome [18]

C=C1CC/C=C(\C)CC[C@@H]2[C@@H]1CC2(C)C
inactive: Potency [1] | Potency [2] | Potency [3] | outcome [4] | Potency [5] | outcome [6] | outcome [7] | outcome [15] | outcome [9] | outcome [10] | Potency [19] | Potency [12] | Potency [20] | outcome [13] | outcome [17] | outcome [18]

CC/C=C\CC1=C(C)CCC1=O
inactive: Potency [1] | Potency [2] | Potency [3] | outcome [4] | Potency [5] | outcome [6] | outcome [7] | outcome [15] | outcome [8] | outcome [9] | Potency [12] | outcome [13] | outcome [18]

CC(C)NCC(O)COc1ccc(COCCOC(C)C)cc1 (stereo not drawn)
inactive: Potency [1] | Potency [2] | Potency [3] | outcome [4] | Potency [5] | outcome [6] | outcome [7] | outcome [8] | outcome [9] | outcome [10] | outcome [11] | Potency [19] | Potency [20] | outcome [13] | outcome [17]

CCOC(=O)c1ncn2c1CN(C)C(=O)c1cc(F)ccc1-2
inactive: Potency [1] | Potency [2] | Potency [3] | outcome [4] | Potency [5] | outcome [6] | outcome [7] | outcome [15] | outcome [8] | outcome [9] | outcome [10] | Potency [12] | outcome [13] | outcome [18]

OC[C@H](Cc1cccc(O)c1)[C@H](CO)Cc1cccc(O)c1
inactive: Potency [1] | Potency [2] | Potency [3] | outcome [4] | Potency [5] | outcome [6] | outcome [7] | outcome [8] | outcome [9] | outcome [16] | outcome [10] | outcome [11] | Potency [19] | Potency [12] | Potency [20] | outcome [13] | outcome [17] | outcome [18]

N[C@@H](COP(=O)(O)O)C(=O)O
inactive: Potency [1] | Potency [2] | Potency [3] | outcome [4] | Potency [5] | Potency [14] | outcome [7] | outcome [15] | outcome [9] | outcome [10] | outcome [11] | Potency [19] | Potency [12] | Potency [20] | outcome [13] | outcome [17]

C[Si](C)=O
inactive: activity change, negative = cytotoxicity [1] -1.09% [at 8.47 µM] | activation [2] -0.45% [at 8.47 µM] | viability change, negative = cytotoxic [3] -0.537% [at 8.47 µM] | activation [4] -3.83% [at 7.08 µM] | ratio activity, negative = inhibition [5] 8.93% [at 5.95 µM] | activity change, negative = cytotoxicity [6] 17.1% [at 5.95 µM] | viability change, negative = cytotoxic [7] -8.17% [at 8.36 µM] | activation [8] -1.34% [at 5.95 µM] | activity change, negative = cytotoxicity [9] 1.6% [at 5.95 µM] | activation [16] 0.307% [at 5.95 µM] | viability change, negative = cytotoxic [10] -0.681% [at 6.26 µM] | ratio activity, negative = inhibition [11] 22.7% [at 6.26 µM] | activity change, negative = inhibition [19] 6.53% [at 5.95 µM] | viability change, negative = cytotoxic [12] 5.27% [at 5.95 µM] | activation [20] 2.56% [at 5.95 µM] | activity change, negative = cytotoxicity [13] -2.54% [at 5.95 µM]

O=C(O)c1ccc(Cl)cc1Cl
inactive: Potency [1] | Potency [2] | Potency [3] | outcome [4] | outcome [6] | Potency [14] | outcome [7] | outcome [15] | outcome [8] | outcome [9] | outcome [16] | outcome [10] | outcome [11] | Potency [19] | Potency [12] | Potency [20] | outcome [13] | outcome [18]
